Reference: PubChem BioAssay (EPA / NIEHS)
Results filed as inconclusive are left out. The source made the active and inactive calls. The calls were made as follows, unless noted: active = hit-call score of the fitted dose curve at least 0.9, where 1 is the maximum; inconclusive = response in the unintended direction; inactive = score below 0.9.

What was measured:
[1] = Tanguay_ZF_120hpf_OTIC_legacy: (Legacy) Oregon State University Tanguay Lab 120 Hour Post-fertilization zebrafish Assay for Otic Vesicle Malformation (AID 2283639)
How it was run: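 Binary scoring of otic vesicle defects at 120 hpf in zebrafish (Tropical 5D) held under static exposure at 28C, sealed and shaded, with final DMSO 0.64%. Embryos dying by 24 or 120 hpf excluded; fitted positively against DMSO.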

[2] = Tanguay_ZF_120hpf_PE_legacy: (Legacy) Oregon State University Tanguay Lab 120 Hour Post-fertilization zebrafish Assay for Pericardial Edema (AID 2283640)
How it was run: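 Tropical 5D wild-type zebrafish embryos were exposed statically to 120 hpf at 28C, sealed and foil-covered, in 0.64% DMSO final. Pericardial edema was scored present/absent by brightfield microscopy; dead embryos were not scored.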

[3] = Tanguay_ZF_120hpf_BRAI_legacy: (Legacy) Oregon State University Tanguay Lab 120 Hour Post-fertilization zebrafish Assay for Brain Malformation (AID 2283641)
How it was run: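 Tropical 5D wild-type zebrafish embryos were exposed statically in sealed, foil-covered plates at 28C until 120 hpf, with 0.64% (vol/vol) final DMSO. Brain malformation was scored present/absent by brightfield microscopy, relative to DMSO baseline.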

[4] = Tanguay_ZF_120hpf_SOMI_legacy: (Legacy) Oregon State University Tanguay Lab 120 Hour Post-fertilization zebrafish Assay for Somite Malformation (AID 2283647)
How it was run: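 Tropical 5D wild-type zebrafish embryos, dechorionated with pronase at 4 hpf, were placed singly at 6 hpf and statically exposed until 120 hpf at 28C in 0.64% DMSO. Somite malformation was scored present/absent by brightfield microscopy versus DMSO.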

[5] = Tanguay_ZF_120hpf_PFIN_legacy: (Legacy) Oregon State University Tanguay Lab 120 Hour Post-fertilization zebrafish Assay for Pectoral Fin Malformation (AID 2283648);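 also: each larva judged yes or no for fin defect by brightfield with dead larvae skipped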
How it was run: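 Pectoral fin malformation was recorded as a binary endpoint at 120 hpf in wild-type Tropical 5D larvae, which had been dechorionated and exposed statically from 6 hpf at 28C in 0.64% DMSO. Dead embryos were excluded.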

[6] = Tanguay_ZF_120hpf_CFIN_legacy: (Legacy) Oregon State University Tanguay Lab 120 Hour Post-fertilization zebrafish Assay for Caudal Fin Malformation (AID 2283649)
How it was run: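 Tropical 5D wild-type embryos, dechorionated with pronase at 4 hpf, were placed singly in wells at 6 hpf and statically exposed to compound at 28C until 120 hpf (0.64% DMSO). Caudal fin malformation was scored present/absent by brightfield microscopy.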

[7] = Tanguay_ZF_120hpf_PIG_legacy: (Legacy) Oregon State University Tanguay Lab 120 Hour Post-fertilization zebrafish Assay for Pigmentation Malformation (AID 2283650)
How it was run: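 Pigment malformation recorded as a binary call at 120 hpf in zebrafish (Tropical 5D) exposed singly from 6 hpf after pronase dechorionation. Static, sealed, 28C exposure, 0.64% DMSO; mortality excludes scoring; positive-direction fit against DMSO.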

[8] = Tanguay_ZF_120hpf_CIRC_legacy: (Legacy) Oregon State University Tanguay Lab 120 Hour Post-fertilization zebrafish Assay for Circulatory Malformation (AID 2283651)
How it was run: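 Binary circulatory malformation call at 120 hpf by brightfield imaging of zebrafish larvae; chorion removed at 4 hpf, static exposure from 6 hpf in sealed dark plates at 28C, final DMSO 0.64%; non-mortality endpoints skipped if embryo died.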

[9] = Tanguay_ZF_120hpf_SWIM_legacy: (Legacy) Oregon State University Tanguay Lab 120 Hour Post-fertilization zebrafish Assay for Swim Bladder Malformation (AID 2283654);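 also: swim bladder malformation in each larva scored yes or no under brightfield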
How it was run: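 Scoring is binary for swim bladder defects at 120 hpf, by brightfield inspection of zebrafish larvae. Embryos were exposed singly from 6 hpf after pronase dechorionation, at 28C with 0.64% DMSO; mortality excluded scoring.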

[10] = Tanguay_ZF_120hpf_TRUN_legacy: (Legacy) Oregon State University Tanguay Lab 120 Hour Post-fertilization zebrafish Assay for Truncated Body (AID 2283655)
How it was run: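 Tropical 5D wild-type embryos, dechorionated with pronase at 4 hpf, were placed singly in wells at 6 hpf and statically exposed at 28C until 120 hpf, final DMSO 0.64%. Truncated body was scored present/absent by brightfield microscopy.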

[11] = Tanguay_ZF_120hpf_NC_legacy: (Legacy) Oregon State University Tanguay Lab 120 Hour Post-fertilization zebrafish Assay for Notochord and Tail Malformation (AID 2283656)
How it was run: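 Binary scoring of notochord distortion by brightfield microscopy; embryos dying were not scored. Wild-type Tropical 5D embryos, chorion removed, exposed singly and statically from 6 to 120 hpf, 28C, sealed, 0.64% DMSO.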

[12] = Tanguay_ZF_120hpf_TR_legacy: (Legacy) Oregon State University Tanguay Lab 120 Hour Post-fertilization zebrafish Assay for Touch Response (AID 2283667)
How it was run: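 Binary touch-response endpoint in larvae at 120 hpf after static waterborne exposure from embryo stage (28°C, 0.64% DMSO vehicle, 5 uM trimethyltin chloride as positive control); embryos dead at 24 or 120 hpf excluded; fitted as gain versus DMSO.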

[13] = Tanguay_ZF_120hpf_ActivityScore_legacy: (Legacy) Oregon State University Tanguay Lab 120 Hour Post-fertilization zebrafish Assay Score for Activity (AID 2283742)
How it was run: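 Binary scoring of mortality and morphology by brightfield at 24 and 120 hpf, summarised into one activity score from 18 components relative to DMSO. Wild-type Tropical 5D zebrafish, chorion removed at 4 hpf, static exposure 6–120 hpf, 28 °C.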

[14] = target: guinea pig Leukotriene D4 Receptor (LTD4), CYSLTR1 (gene 100135514) (UniProt Q2NNR5); experiment: NVS_GPCR_gLTD4: NovaScreen (NVS) G Protein-Coupled Receptor Assay for guinea pig Leukotriene D4 Receptor (LTD4) (AID 2283248)
Chain of guinea pig Leukotriene D4 Receptor (LTD4), CYSLTR1 (gene 100135514) (Q2NNR5 whole entry, looked up): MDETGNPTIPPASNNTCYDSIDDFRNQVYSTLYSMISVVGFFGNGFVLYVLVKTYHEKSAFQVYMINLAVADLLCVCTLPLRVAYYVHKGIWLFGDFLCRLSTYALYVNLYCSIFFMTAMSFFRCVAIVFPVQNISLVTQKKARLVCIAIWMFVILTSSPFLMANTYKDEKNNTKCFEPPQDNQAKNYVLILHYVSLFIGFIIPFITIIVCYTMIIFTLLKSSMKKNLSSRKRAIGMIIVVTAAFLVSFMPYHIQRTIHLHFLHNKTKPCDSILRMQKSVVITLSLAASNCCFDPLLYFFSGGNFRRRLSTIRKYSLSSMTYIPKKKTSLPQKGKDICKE
How it was run: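 Guinea pig lung membrane preparation; bound radioligand measured by filter scintillation after 1 h, loss of signal versus DMSO marking displacement. Compounds tested at 25 uM in duplicate, hits retested to max 50 uM.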

[15] = TOX21_TR_RXR_BLA_Agonist_Followup_viability: Viability Assessment in the Tox21 Thyroid Hormone Receptor beta Retinoid X Receptor alpha (RXRa) Agonism Beta-lactamase (BLA) Follow-Up Assay (AID 2283970)
How it was run: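 CellTiter-Glo ATP luciferase read-out of cell viability, multiplexed with the beta-lactamase reporter run. RXRa-bla HEK293T cells in charcoal-stripped serum medium were exposed 16 h at 37C; data fitted both directions relative to DMSO.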

[16] = target: human Caspase 5 (CASP5), CASP5 (gene 838) (UniProt P51878); experiment: NVS_ENZ_hCASP5: NovaScreen (NVS) Enzymatic Assay for human Caspase 5 (CASP5) (AID 2283137)
Chain of human Caspase 5 (CASP5), CASP5 (gene 838) (P51878 whole entry, looked up): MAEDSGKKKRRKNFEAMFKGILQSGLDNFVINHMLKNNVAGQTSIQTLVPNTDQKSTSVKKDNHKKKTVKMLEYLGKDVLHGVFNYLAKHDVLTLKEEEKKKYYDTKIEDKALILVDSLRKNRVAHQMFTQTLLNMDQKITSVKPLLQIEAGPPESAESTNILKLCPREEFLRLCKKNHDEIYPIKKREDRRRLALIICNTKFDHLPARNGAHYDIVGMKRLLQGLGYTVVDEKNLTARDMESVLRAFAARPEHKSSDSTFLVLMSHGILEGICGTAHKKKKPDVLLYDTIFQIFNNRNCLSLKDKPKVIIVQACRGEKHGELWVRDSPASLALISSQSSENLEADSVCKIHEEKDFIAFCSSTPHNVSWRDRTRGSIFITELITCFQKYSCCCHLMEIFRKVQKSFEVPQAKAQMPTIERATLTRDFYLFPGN
How it was run: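 Loss of fluorescent signal versus DMSO scored for E. coli-derived human CASP5 cleaving a fluorescent substrate, 2 h post-dosing; compounds first tested at 25 uM in duplicate, hits rerun in concentration series with 50 uM top concentration.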

[17] = UKN5_HCS_SBAD2_cell_viability: Viability Assessment in the University of Konstanz (UKN) Leist Lab Neurite Outgrowth Assay in human iPSC-derived immature Dorsal Root Ganglia Neurons (UKN5) (AID 2284056; active = hit-call score of the fitted dose curve at least 0.9, where 1 is the maximum; inactive = score below 0.9)
How it was run: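 iPSC-derived immature peripheral neurons (SBAD2) seeded on Matrigel with CHIR99021, SU5402 and DAPT, dosed 1 h later for 24 h. Viability from Hoechst H-33342 and calcein-AM live staining, high-content imaging; bidirectional fit versus DMSO.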

[18] = UKN5_HCS_SBAD2_neurite_outgrowth: University of Konstanz (UKN) Leist Lab Neurite Outgrowth Assay in human iPSC-derived immature Dorsal Root Ganglia Neurons (UKN5) (AID 2284070; active = hit-call score of the fitted dose curve at least 0.9, where 1 is the maximum; inactive = score below 0.9); settings: actives raise or lower the signal
How it was run: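 Neurite area from calcein-AM high-content images after 24 h exposure (staining included), with H-33342 for viability, fitted both directions against DMSO. Cells: thawed immature SBAD2 peripheral neurons, 100.000 cells/cm2, with CHIR99021, SU5402, DAPT; dosing 1 h after seeding.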

[19] = CCTE_Mundy_HCI_Cortical_NOG_NeuronCount: CCTE's Neurite Outgrowth Assay in rat cortical cells for Neuron Count, Mundy Lab (AID 2284236);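 also: neurons counted by imaging betaIII-tubulin and Hoechst stained cortical cells; cells exposed to compound for about 48 hours before fixation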
How it was run: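 Read-out: neuron number by high-content imaging of betaIII-tubulin (Alexa Fluor-488) and Hoechst-labelled rat primary cortical cells.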

Measured: AC50

CCC(C)=NO
not listed: [14] | [15] | [16] | [17] | [18] | [19]
inactive: all other assays above

CCCCCCCCCCCCCCCCCC[N+](C)(C)C
inactive: [14]

CC(C)CC(=O)O
inactive: [15]

CC1(C)S[C@@H]2[C@H](NC(=O)[C@H](N)c3ccccc3)C(=O)N2[C@H]1C(=O)O
inactive: [17] | [18] | [19]
active: [16] 1880 nM
